Shown are actives, neighbours in structure and some others; about 3% of the full set was active somewhere.
pPAFAH inh = pPAFAH enzyme inhibitors, primary screen, biochemical, fluorescence polarization, human. 1.5% of 330,000 active. inhibition, % at 3.39 µM. AID 463082, 2010. recombinant pPAFAH, FP-rhodamine probe fluorescence polarization;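 active means inhibition above the mean inhibition across the screen plus 3 SD, cut at about 25% in these data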;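 further: inhibitors block binding of the rhodamine activity-based probe so polarization drops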
PAFAH1B2 inh = PAFAH1B2 enzyme inhibitors, primary screen, biochemical, fluorescence polarization, human | Platelet-activating factor acetylhydrolase IB subunit alpha2 (Homo sapiens), P68402 | recombinant PAFAH1B2, FP-rhodamine activity probe | inhibition, % at 3.39 µM | 1.2% of 340,000 active;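 active means inhibition above the mean of all tested compounds plus 3 SD, cut at about 24% in these data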
ATG4B inh = ATG4B protease inhibitors, primary screen, biochemical, fluorescence, uHTS; Cysteine protease ATG4B (Homo sapiens), Q9Y4P1; ATG4B cleavage of LC3-PLA2, NBD-HPC fluorescence, 1 h; inhibition, % at 8.33 µM; 0.51% of 340,000 active; AID 504462, 2011; in the data active means inhibition above about 40%
PAFAH2 inh = PAFAH2 enzyme inhibitors, primary screen, biochemical, fluorescence polarization, human | Platelet-activating factor acetylhydrolase 2, cytoplasmic (Homo sapiens), Q99487 | 0.99% of 340,000 active | AID 492956, 2010 | inhibition, % at 3.39 µM | recombinant PAFAH2, FP-rhodamine activity probe;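 active means inhibition above the mean over all tested compounds plus 3 SD, cut at about 30% in these data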;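 further: inhibitors block probe labeling of enzyme so polarization drops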
PAFAH1B3 inh = PAFAH1B3 enzyme inhibitors, primary screen, biochemical, fluorescence polarization, human. Platelet-activating factor acetylhydrolase IB subunit alpha1 (Homo sapiens), Q15102. AID 492972, 2010. recombinant PAFAH1B3, FP-rhodamine probe. inhibition, % at 3.39 µM. 0.28% of 340,000 active;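 active means inhibition above the screen-wide average of all tested compounds plus 3 SD, cut at about 25% in these data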
DAGLB inhibitor = DAGLB lipase inhibitors, primary screen, biochemical, fluorescence, HTS; Diacylglycerol lipase-beta (Homo sapiens), Q8NCG7; HEK293T DAGLB membrane lysate, EnzChek fluorogenic substrate; inhibition, % at 5.17 µM; 0.059% of 340,000 active; AID 504411, 2011; in the data active means inhibition above about 34%
Target sequence (Q8NCG7 whole entry, looked up): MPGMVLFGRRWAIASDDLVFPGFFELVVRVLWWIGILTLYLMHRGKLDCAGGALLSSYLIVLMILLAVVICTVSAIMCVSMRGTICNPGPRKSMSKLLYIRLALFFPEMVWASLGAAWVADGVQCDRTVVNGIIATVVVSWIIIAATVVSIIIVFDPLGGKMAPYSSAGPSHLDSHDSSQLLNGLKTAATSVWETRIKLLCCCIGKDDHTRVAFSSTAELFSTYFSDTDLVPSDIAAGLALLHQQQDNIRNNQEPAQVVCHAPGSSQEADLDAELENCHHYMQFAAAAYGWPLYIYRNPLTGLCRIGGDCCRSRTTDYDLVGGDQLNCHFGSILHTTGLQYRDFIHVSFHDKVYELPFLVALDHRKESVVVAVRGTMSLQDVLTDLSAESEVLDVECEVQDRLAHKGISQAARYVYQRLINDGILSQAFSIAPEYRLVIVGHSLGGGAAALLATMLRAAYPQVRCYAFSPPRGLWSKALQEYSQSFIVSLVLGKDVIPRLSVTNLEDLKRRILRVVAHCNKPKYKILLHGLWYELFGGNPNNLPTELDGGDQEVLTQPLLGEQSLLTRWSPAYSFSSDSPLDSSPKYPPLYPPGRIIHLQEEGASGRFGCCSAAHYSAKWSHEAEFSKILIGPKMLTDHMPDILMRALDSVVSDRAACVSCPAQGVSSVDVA
Each line names hits and unclear results; the compound was inactive in the other large screens.

O=C(N/N=C/c1ccccc1[N+](=O)[O-])C(=O)N1CCCC1	none
COc1ccc(NS(=O)(=O)c2ccc(C(=O)N(C)Cc3ccc(C)o3)cc2)cc1	pPAFAH inh 31.7
Cc1ccc(-c2cnc3c(c2)C(=O)N([C@H](C)CO)C[C@@H](C)[C@@H](CN(C)C(=O)Cc2ccccc2)O3)cc1	none (no result: pPAFAH inh, PAFAH1B2 inh, ATG4B inh, PAFAH2 inh, PAFAH1B3 inh)
O=C(CNC(=O)c1ccco1)N/N=C/c1ccc(C(=O)O)cc1	none
CC(C)C(OC(=O)c1nsc(Cl)c1Cl)C(=O)NCc1ccccc1 (stereo not drawn)	pPAFAH inh 26
COc1ccc(NC(=S)NCCCN2CCN(C3CCCCC3)CC2)cc1	none
O=C(Nc1ccc2c(c1)C(=O)OC2)c1ccc(F)cc1F	none
CCCCc1cc(=O)oc2cc(C)c(CN3CCCC3)c(O)c12	pPAFAH inh 30.2
Cc1c(NC(=O)C(c2ccccc2)c2ccccc2)cccc1C(=O)O	none
c1nc(NCc2ccc3c(c2)OCO3)c2cc(-c3ccoc3)ccc2n1	none
CCOC(=O)CSc1nnc(NC(=O)CCc2ccccc2)s1	none
Nc1ccc2nc3c(=O)n(C4CCCCC4)c(=O)[nH]c3nc2c1	pPAFAH inh 26
O=C1CSC(=S)N1/N=C/c1cc(Br)c(O)c(Br)c1	ATG4B inh 61
Cc1ccc(-c2[nH]c(-c3ccc(C(=O)O)cc3)nc2-c2ccccc2)cc1	pPAFAH inh 31
CNc1ccc(Br)cc(C(=O)/C=C/c2ccc(OC)cc2OC)c1=O	pPAFAH inh 24.7
O=c1cc2oc3cc(O)c(O)cc3c(-c3ccccc3O)c-2cc1O	PAFAH1B2 inh 27, PAFAH2 inh 42 (no result: pPAFAH inh)
N#C/C(=C\c1cccnc1)C(=O)Nc1ccccc1[N+](=O)[O-]	pPAFAH inh 26.5
CCOC(=O)c1c(N)sc2c1CCC1C(=O)N(C3CCCCC3)C(=O)C21 (stereo not drawn)	pPAFAH inh 34
COC(=O)[C@@H](Cc1ccc(O)cc1)NC(=O)[C@H]1CCC(=O)N1C(=O)OCc1ccccc1	none
O=C(Nc1ccccc1-c1ccccc1)c1ccc(=O)[nH]n1	none
Cn1cnc2ncnc(Oc3ccc(Br)cc3)c21	none (no result: pPAFAH inh)
Cc1oc(C)c2c(=O)ccc3c(c12)OC(N)=C(C#N)C3c1ccccc1 (stereo not drawn)	none
O=S(=O)(c1ccccc1)c1cnn(-c2ccccc2)c1-c1ccc(F)cc1	PAFAH1B2 inh 28
S=c1[nH]nc(Cc2ccc(Br)cc2)n1/N=C/c1ccc(Cl)cc1	PAFAH1B2 inh 34
CCCCn1c(N)c(N(CCOC)C(=O)c2cc3c(s2)CCC3)c(=O)[nH]c1=O	none
Oc1ccc(Cl)cc1C=Nc1ccccc1Br	none
O=C(NC1CCCC1)C(c1ccccc1F)N(C(=O)c1csnn1)c1ccccc1 (stereo not drawn)	none (no result: pPAFAH inh)
Cc1ccc(SCC(=O)Nc2cccc(C)c2)cc1	PAFAH1B2 inh 29
NNC(=O)c1nn(-c2ccc(Cl)cc2)cc1O	pPAFAH inh 34.5
N#C/C(=C\c1cc2c(cc1Br)OCO2)c1ccc(C(=O)O)cc1	PAFAH1B2 inh 33
N#CC12COC3(CCCCC3C1(C#N)C#N)OC2=N (stereo not drawn)	PAFAH2 inh 38, PAFAH1B3 inh 35

Screening results as filed in PubChem BioAssay.
